# Rows were chosen to be rich in hits. Some 3.2% of all compounds tested hit in one or more screens of this group.
# GDH-TPI counter-1 = GDH-TPI coupled enzyme inhibition counter-screen. GDH-TPI coupled enzyme counterscreen, NADH absorbance. actives 1.2% (n = 360,000). AID 588335. inhibition, % at 4.8 µM; in the data active means inhibition above about 30%;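 further: 0% = DMSO wells and 100% = wells lacking the enzyme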
# TcdB GH inh = inhibitors of Clostridioides difficile toxin B glycohydrolase. TcdB glycohydrolase enzymatic assay, plate reader. inhibition, % at 9.99 µM. actives 0.24% (n = 350,000). AID 652162
# Yp Topo-I inh = inhibitors of Yersinia pestis topoisomerase I; Y. pestis Topo-I cleavage product accumulation, plate reader; activity, % at 10 µM; actives 0.064% (n = 360,000); in the data active means activity above about 50%, passing the limit was not always enough
# PrPC surface inh = reduces human prion protein on the cell surface. actives 0.43% (n = 370,000). inhibition, % at 13.8 µM. P04156. cell surface PrPC, TR-FRET read-out; in the data active means inhibition above about 24%; further: 0% = median of the test wells and 100% = reference compound wells
# FBA Mtb inh = inhibits M. tuberculosis FBA enzyme; AID 588726; P9WQA3; purified M. tuberculosis FBA, fluorescence read-out; inhibition, % at 1 µM; actives 2.3% (n = 360,000); in the data active means inhibition above about 27%;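 further: 0% = vehicle and 100% = reference inhibitor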
# Target sequence (P9WQA3 whole entry, looked up): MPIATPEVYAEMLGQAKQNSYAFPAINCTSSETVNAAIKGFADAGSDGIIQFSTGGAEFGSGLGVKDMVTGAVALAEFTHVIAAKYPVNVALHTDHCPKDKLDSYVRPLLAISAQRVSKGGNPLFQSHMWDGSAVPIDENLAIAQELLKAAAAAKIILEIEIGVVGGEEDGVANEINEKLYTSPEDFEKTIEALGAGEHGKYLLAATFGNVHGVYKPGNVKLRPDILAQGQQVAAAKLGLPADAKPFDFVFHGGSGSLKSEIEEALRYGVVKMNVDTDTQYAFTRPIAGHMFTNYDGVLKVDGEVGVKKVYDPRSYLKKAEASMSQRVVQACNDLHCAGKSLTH
# Mtb FBA confirm = Mtb FBA inhibition, confirmed | purified M. tuberculosis FBA, fluorescence read-out | actives 78% (n = 5,600) | inhibition, % at 1 µM | shares compounds with FBA Mtb inh; in the data active means inhibition above about 27%;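 further: 0% = vehicle wells and 100% = reference inhibitor wells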
# GDH-TPI counter-2 = GDH-TPI inhibition counter-screen for FBA inhibitors. inhibition, % at 1 µM. actives 81% (n = 5,600). AID 652141. shares compounds with FBA Mtb inh. GDH-TPI coupled enzyme counterscreen, fluorescence
# Active calls of the source: *; . = no result given; + = active, no number. Unless noted, no stated cut-off is given here; in the data, active means inhibition above about 10%; inactive means the rest.
SMILES,GDH-TPI counter-1,TcdB GH inh,Yp Topo-I inh,PrPC surface inh,FBA Mtb inh,Mtb FBA confirm,GDH-TPI counter-2
CCCn1c(CCC(=O)O)ccc1-c1ccccc1,-9.3,0.7,4.9,4.5,14.7,.,.
c1ccc(Oc2ccc(-c3ccnc4nc(N5CCOCC5)nn34)cc2)cc1,16.7,1.4,3.9,-8.1,41.7*,+,+
Cc1c(C)c2ccc(OCC(=O)N3C[C@H]4C[C@@H](C3)c3cccc(=O)n3C4)cc2oc1=O,22.6,0.8,-1.5,-5.6,59.9*,-8.1,-5.6
Cn1c(N)nc2nc(CCc3ccccc3)c(=O)[nH]c2c1=O,4.2,-0.1,1.2,-6.1,60.4*,7.9,1.6
O=C(N/C(=C/c1cccc([N+](=O)[O-])c1)C(=O)N1CCCCCC1)c1ccco1,15.9,-0.1,19.9,-20.7,-1.6,.,.
CCCN(CCC)Cc1c(C(=O)N/N=C/c2ccc(C)o2)nnn1-c1nonc1N,18.7,-0.3,0.0,-2.1,0.9,.,.
CC(=NCc1ccccc1)c1ccccc1O,5.8,0.7,-3.4,7.1,-1.9,.,.
Cc1ccnc(N/C=C(/NC(=O)c2ccccc2)C(=O)N/N=C\c2ccc(F)cc2)n1,54.3*,.,5.1,-2.1,1.6,.,.
O=C1c2cccc3cccc(c23)C(=O)N1OS(=O)(=O)c1ccc(Cl)cc1,5.2,0.9,-3.0,-6.8,-3.1,.,.
CC(=O)c1ccc(NC(=O)c2sc3nc(N4CCOCC4)c4c(c3c2N)CCCC4)cc1,10.9,1.9,14.4,5.2,4.8,.,.
COc1ccccc1S(=O)(=O)N1CC[C@@H]2[C@@H](CO)N(C)c3ccc(-c4ccc(F)cc4)cc3[C@@H]21,.,-0.3,.,.,.,.,.
CCOc1ccc2[nH]c3c(NCCO)ncnc3c2c1,1.5,2.7,-2.0,-8.6,77.9*,45.3*,43.5*
O=C(O)c1ccc(N/N=C/C(Br)=C/c2ccccc2)cc1,65.8*,-1.8,-12.4,0.5,0.5,.,.
O=C(N/N=C/C(Br)=C/c1ccccc1)c1ccc([N+](=O)[O-])cc1,10.3,0.4,-4.7,-6.1,-0.5,.,.
O=C(N[C@H]1CC[C@H](CCNC(=O)C2CC2)O[C@@H]1CO)c1ccncc1,.,2.3,.,.,.,.,.
Fc1ccc(C2C3=C(Nc4ncnn42)c2ccccc2OC3c2ccncc2)cc1 (configuration not stated),0.9,.,15.5,0.5,37.3*,101.8*,64.4*
CCC(=O)N[C@@H]1CC[C@H](CC(=O)NCCN2CCCCC2)O[C@H]1CO,.,-0.1,.,.,.,.,.
CCn1c(C)c(CCC(=O)O)c(=O)n2nc(-c3ccccc3OC)cc12,11.8,.,-3.1,2.7,53.7*,39.5*,40.6*
O=C(COc1cc2oc(=O)c3c(c2cc1Cl)CCC3)N1C[C@H]2C[C@@H](C1)c1cccc(=O)n1C2,25.5,1.4,6.2,-3.8,5.2,.,.
Oc1ccc(Br)cc1C=Nc1ccc2c3c(cccc13)CC2,5.9,2.5,-1.4,4.4,38.4*,+,+
C=CCn1c(SCC(=O)NC2CCCCC2)nnc1-c1sc(N)nc1C,9.7,.,13.3,4.5,30.3*,114.0*,96.2*
COc1ccc(C2Nc3ccccc3C(=O)N2NS(C)(=O)=O)c(OC)c1 (configuration not stated),4.3,-0.2,-1.0,-5.1,27.7*,12.3,1.1
C[C@H](NC(=O)C[C@H]1CC[C@@H](NC(=O)Cc2ccccn2)[C@@H](CO)O1)c1ccccc1,.,-1.0,.,.,.,.,.
N#Cc1ccc(-c2ccc(OCC(=O)NCCc3ccccc3)cc2)cc1,4.5,.,30.5,-3.0,37.6*,4.7,1.8
C[C@@H]1CN([C@H](C)CO)C(=O)c2cccc(NS(C)(=O)=O)c2O[C@@H]1CN(C)Cc1ccncc1,.,-0.5,.,.,.,.,.
SMILES,GDH-TPI counter-1,TcdB GH inh,Yp Topo-I inh,PrPC surface inh,FBA Mtb inh,Mtb FBA confirm,GDH-TPI counter-2
Cc1cc2nc(-c3ccc[nH]c3=O)n(Cc3ccc(F)cc3)c2cc1C,13.6,-2.0,13.4,0.2,198.4*,.,.
CCc1c(C)c2ccc(OCC(=O)NCC3CCC(C(=O)O)CC3)cc2oc1=O (configuration not stated),18.6,0.1,-0.4,-1.4,79.4*,55.5*,36.0*
CO[C@@H]1CN(C)C(=O)c2ccc(NC(=O)C3CC3)cc2OC[C@H](C)N(CC2CCOCC2)C[C@@H]1C,.,-2.7,.,.,.,.,.
COc1ccc(/C=N/Nc2cc(C)nc(-n3nc(C)cc3C)n2)cc1,16.6,.,-1.6,2.3,4.0,.,.
O=c1[nH]c2c(=O)[nH]cnc2nc1-c1ccccc1,3.4,0.4,-3.3,-7.4,74.0*,55.7*,42.2*
COc1ccc2c3c(n(C)c2c1)[C@H](CO)N(CC1CC1)CC31CCN(C(=O)CN2CCOCC2)CC1,.,-0.3,.,.,.,.,.
C[C@@H]1CN([C@H](C)CO)C(=O)c2cc(NC(=O)c3ccncc3)ccc2O[C@@H]1CN(C)Cc1ccc(Cl)c(Cl)c1,.,1.1,.,.,.,.,.
CCN(CC(=O)Nc1c(F)cccc1F)C(=O)Cc1csc(-c2ccc(OC)c(OC)c2)n1,-5.9,2.0,9.1,-10.7,44.5*,68.3*,55.7*
C[C@H]1CN([C@@H](C)CO)C(=O)Cc2cc(NS(=O)(=O)c3cccs3)ccc2O[C@@H]1CN(C)Cc1ccc(-c2ccccc2)cc1,.,-1.4,.,.,.,.,.
C[C@@H]1CN([C@@H](C)CO)C(=O)Cc2cc(NC(=O)Cn3cnnn3)ccc2O[C@H]1CN(C)S(=O)(=O)c1cccs1,.,-0.5,.,.,.,.,.
COC(=O)c1c(S(N)(=O)=O)c2ccccc2n1C,-2.5,.,7.5,-1.4,32.8*,+,+
CCCC(=O)Nc1ccc2c(c1)C(=O)N(C)[C@@H]1CC[C@@H](CC(=O)NCC3CCCCC3)O[C@H]1CO2,.,0.0,.,.,.,.,.
C[C@H](CO)N1C[C@H](C)[C@@H](CN(C)S(=O)(=O)c2ccc(Cl)cc2)Oc2ccc(NC(=O)Cc3ccccc3)cc2CC1=O,.,0.8,.,.,.,.,.
COc1ccc(S(=O)(=O)NCCc2cn3nc(C)c(C)nc3n2)cc1,0.9,-0.3,4.0,0.0,59.2*,-4.1,-3.2
COc1ccc(-c2ccc(C(=O)NCC(C)C)c3occc23)c(C)c1,9.7,2.0,27.7,6.8,57.7*,166.4*,132.1*
CC1N(C)c2cccc3cccc(c23)N1C,3.0,.,-5.1,-6.4,103.1*,195.8*,128.0*
COc1cccc(C2C3=C(CC(C)(C)CC3=O)Nc3cc4c(cc32)OCO4)c1 (configuration not stated),24.8,-1.6,-2.4,2.1,14.6,.,.
C[C@@H]1CN([C@H](C)CO)C(=O)c2cc(NS(=O)(=O)c3ccccc3)ccc2O[C@@H]1CN(C)Cc1ccc(C(=O)O)cc1,.,-2.8,.,.,.,.,.
CCOC(=O)C1CCN(C(=O)Cn2cnc3sc(C)c(S(=O)(=O)N4CCC(C)CC4)c3c2=O)CC1,-1.8,1.0,25.6,-7.3,77.8*,185.7*,142.8*

# Screening data: PubChem, several laboratories
